Results reported in publication PMC4552634, “A New Set of Chemical Starting Points with Plasmodium falciparum Transmission-Blocking Potential for Antimalarial Drug Discovery” (PLoS ONE, 2015).
Read-outs that look alike come from different tables or passages of the source. Among all 13,000 compounds or so, about 3,200 (25%) showed an effect of 50% or more. The list shows a part of the results.

Tested on: P. falciparum stage V gametocytes
Set-up: BacTiter-Glo ATP luminescence viability of purified stage V gametocytes in 384-well plates, per cent inhibition versus DMSO
Settings: 48 h, 5 µM, inhibitor

SMILES	% Inhibition	% Inhibition (% Inhibition)
COc1ccc(N2CCN(C(CNC(=O)C3CCCCC3)c3ccc4c(c3)OCO4)CC2)cc1 (stereo not drawn) [TCMDC-124312]	30.25%	–
O=C(NC1CCCCC1)c1ccc(O)c(-c2cccc(C(F)(F)F)c2)c1 [TCMDC-140163]	-1.763%	–
O=C(NC1CCN(Cc2ccccc2)CC1)c1cccc(Nc2nc(-c3ccccc3)cs2)c1 [TCMDC-136774]	0.9462%	–
CCn1ccc2c(N3CCCC3=O)cc(C(=O)N[C@@H](Cc3ccccc3)[C@H](O)CNCc3cccc(OC)c3)cc21 [TCMDC-134129]	8.959%	–
CN1CCC[C@H]1COc1ccc(CN2CC[C@H](NC(=O)c3ccc(Cl)c(Cl)c3)C2)c2ccccc12 [TCMDC-140270]	22.59%	–
O=C(NCCCCN1CCC(c2ccc3c(c2OCC2CC2)CCCC3)CC1)c1ccc(NC(=O)c2ccc(Cl)cc2)cc1 [TCMDC-138584]	71.88%	–
O=C1c2ccccc2CN1CCCN1CCC(Oc2ccc(F)cc2)CC1 [TCMDC-141252]	-41.1%	–
O=C(Nc1cncc(NC(=O)c2ccc(Cl)c(Cl)c2)c1)c1ccc(Cl)c(Cl)c1 [TCMDC-134576]	-22.28%	–
Cc1nc(N)nc(N)c1OCc1ccc(Cl)c(Cl)c1 [TCMDC-131718]	-2.553%	–
O=C1COC(c2ccccc2)(c2ccccc2)CN1CC1CCN(Cc2ccc(O)cc2Cl)C1 (stereo not drawn) [TCMDC-136338]	44.26%	–
CC(C)C[C@H](NC(=O)c1ccc(OCCN2CCOCC2)cc1)C(=O)N[C@H](/C=N/NC(=O)OC(C)(C)C)CCc1ccccc1 [TCMDC-136028]	-97.84%	–
CCOc1ccc(C2CCN(CCCCNC(=O)c3ccc(NC(=O)c4ccc(Cl)cc4)cc3)CC2)c(CC)c1 [TCMDC-138357]	26.78%	–
Cc1ccc(Nc2nc(N/N=C/c3cccc([N+](=O)[O-])c3)nc(Nc3ccccc3)n2)c(C)c1 [TCMDC-124206]	1.923%	–
COc1ccc(-c2cncc3ccc(C(=O)NCc4ccncc4)nc23)cc1 [TCMDC-125411]	51.25%	–
CCc1ccc(CN2CCCCC(NC(=O)c3cc(-c4ccccc4F)cs3)C2)cc1 (stereo not drawn) [TCMDC-134461]	-44.42%	–
O=C(c1ccc(F)c2ccccc12)N1CCc2cc3nccc(N4CCN5CCC[C@H]5C4)c3cc21 [TCMDC-140043]	23.61%	–
CN(C)CCNC(=O)[C@H](Cc1ccccc1)NC(=O)c1ccc(O)c(-c2ccc(Cl)c(Cl)c2)c1 [TCMDC-140864]	22.21%	–
CCN(Cc1cccc2ccccc12)c1ccc2nc(N)nc(N)c2c1 [TCMDC-137765]	-46.6%	–
O=C(NCCCNc1nc2ccccc2[nH]1)c1cccc(OC(F)(F)F)c1 [TCMDC-140754]	-24.04%	–
COc1cc2nc(N3CCC(CNC(=O)c4ccc(-c5ccc(C(=O)N(C)C)cc5)cc4)CC3)nc(N)c2cc1OC [TCMDC-138719]	58.63%	–
CC1CCCN(c2ccc(NC(=O)c3cccs3)cc2[N+](=O)[O-])C1 (stereo not drawn) [TCMDC-124625]	1.853%	–
Cc1ccc2nc(-c3ccc(C=CC(=O)NC4CCN(Cc5ccccc5)CC4)cc3)[nH]c2c1 [TCMDC-140401]	2.225%	–
CC(=O)c1ccc(NC(=O)NNC(=O)c2ccc(CCN3CCC(c4nc(COCC(F)(F)F)c(-c5ccc(F)cc5)o4)CC3)cc2)cc1 [TCMDC-131905]	-7.106%	–
Cc1ccc(Nc2nc(C)cc(Nc3cccc(C#N)c3)n2)cc1 [TCMDC-133460]	4.468%	–
OCCN1CCN(C(=S)Nc2ccccc2)CC1 [TCMDC-123846]	-8.492%	–

SMILES	% Inhibition	% Inhibition (% Inhibition)
N#Cc1ccc(CN2CCC(Oc3ccc(NC(=O)c4cccs4)cc3Cl)C2)cc1 (stereo not drawn) [TCMDC-133962]	5.438%	–
CN(C)CCn1c(=N)n(CC(O)c2ccc(Cl)c(Cl)c2)c2ccccc21 (stereo not drawn) [TCMDC-125810]	59.92%	–
CC(C)c1sc(N2CCN(C)CC2)nc1C(=O)Nc1ccc(F)cc1C(F)(F)F [TCMDC-134300]	32.87%	–
CCOCCCNc1ncc(-c2ccsc2)c(-c2nc(C)cs2)n1 [TCMDC-124842]	18.59%	–
CCCc1cc(=O)[nH]c(-n2nc(C)cc2NC(=O)C(CC)c2ccccc2)n1 (stereo not drawn) [TCMDC-124941]	11.79%	–
CN1CCN(CC(=O)Nc2cccc(-c3cccc(-c4nc5ccccc5[nH]4)c3)c2)CC1 [TCMDC-136972]	82.82%	–
Cc1cc(OC(C)C(=O)N2CCc3ccccc32)ccc1Cl (stereo not drawn) [TCMDC-123696]	25.65%	–
COc1cc2nc(NCCn3nc(C)cc3C)nc(NCCc3ccccc3)c2cc1OC [TCMDC-135473]	52.48%	–
O=S(=O)(NCCN1CCCC1)c1cccc(-c2ccc(CNCc3ccc(F)cc3)cc2)c1 [TCMDC-132289]	105.2%	–
COC(=O)c1cccc(NC(=O)NCCNc2ccnc(Nc3ccc(F)cc3)n2)c1 [TCMDC-133642]	41.44%	–
Cc1noc(C)c1-c1ccc2c(Nc3ccccc3C(C)(C)C)c(C(=O)NCc3ccccc3)cnc2c1.Cl [TCMDC-136366]	-19.07%	–
CCN(CCCN1CCCCC1)c1cc(C)nc(Nc2ccc(C)c(F)c2)n1 [TCMDC-132437]	25.13%	–
CO/C(=C\C=C\c1cc2cc(Cl)c(Cl)cc2[nH]1)C(=O)NCCCN1CCN(C2CCCCC2)CC1 [TCMDC-139296]	-42.38%	–
COc1cc(OC)c(NC(=O)COc2ccc(C)cc2)cc1Cl [TCMDC-123682]	23.04%	–
O=C(Nc1ccccc1)N(Cc1ccc(-c2ccc(CNCc3ccc4c(c3)OCO4)cc2)cc1)C1CCN(Cc2ccccc2)CC1 [TCMDC-140604]	20.36%	–
CN1CC(c2ccccc2)c2cc(O)c(CN3CCCCC3)cc2CC1Cc1ccccc1 (stereo not drawn) [TCMDC-131902]	-4.593%	–
CC(C)(C)OC(=O)c1c(NC(=O)/C=C/c2ccc(O)c(O)c2)sc2c1CCCC2 [TCMDC-131558]	-45.09%	–
O=C(c1ccc(F)c(F)c1)N1CCOC(CCN2CCC(c3ccccc3)CC2)(c2ccc(Cl)c(Cl)c2)C1 (stereo not drawn) [TCMDC-135337]	-91.33%	–
O=C(NCCN1CCCCC1)N1CCCN(c2ncnc3cc(-c4ccccc4)sc23)CC1 [TCMDC-134392]	3.881%	–
O=C(c1ccc(OCCn2ccnc2)cc1)N1CCC(c2ccc(Br)cc2)C1 (stereo not drawn) [TCMDC-134837]	38.05%	–
COc1cccc(Nc2nc(C)cc(Nc3cccc(C#N)c3)n2)c1 [TCMDC-133448]	4.259%	–
CCN(CC)CCCCNc1cc(-c2[nH]c(C(C)(C)C)nc2-c2ccc3cc(OC)ccc3c2)ccn1 [TCMDC-141246]	101.1%	–
CN1CCN(CCCN(Cc2csc(-c3ccc(CNCc4ccccc4)cc3)n2)S(=O)(=O)c2ccccc2)CC1 [TCMDC-141600]	63.87%	–
O=C(Nc1ccc(OC2CCN(Cc3ccccc3)C2)c(Cl)c1)c1ccc(F)cc1 (stereo not drawn) [TCMDC-133972]	8.518%	–
CC(=O)Nc1ccc2[nH]cc(C3CCN(CC4CCN(C(=O)/C=C/c5ccc(Cl)c(Cl)c5)CC4)CC3)c2c1 [TCMDC-139853]	21.75%	–

SMILES	% Inhibition	% Inhibition (% Inhibition)
CC(C)NCC(=O)Nc1cccc(C(=O)Nc2cccc(C(F)(F)F)c2)c1 [TCMDC-124878]	70.58%	–
COc1ccccc1CN1CCC(NC(=O)c2ccc(-c3ccc(N(C)C)cc3)s2)CC1 [TCMDC-134357]	85.69%	–
S=C(NN=Cc1ccccn1)NC1CC2C=CC1C2 (stereo not drawn) [TCMDC-125752]	132.2%	–
CCc1nc2ccc(C(=O)OC)nc2n1Cc1ccc2oc(-c3ccccc3N)c(Br)c2c1 [TCMDC-131989]	82.84%	–
c1ccc(C(c2ccccc2)N2CCN(C(c3cccnc3)c3nnnn3C3CCCC3)CC2)cc1 (stereo not drawn) [TCMDC-123571]	-4.144%	–
O=S(=O)(c1c(Cl)cc(Cl)cc1Cl)N1CCCCC(c2ccc(C(F)(F)F)cc2)=N1 [TCMDC-134541]	71.02%	–
CC(C)CCNC(=N)Nc1ccc(OCCCOc2ccc(NC(=N)NCCC(C)C)cc2)cc1 [TCMDC-137615]	100.2%	–
COc1cccc(-c2cc3nc4c(c(NCCCn5ccnc5)n3n2)CCCC4)c1 [TCMDC-124388]	-20.83%	–
CCN(CCCN1CCCCC1)c1cc(C)nc(Nc2ccc(C(C)C)cc2)n1 [TCMDC-132454]	-8.614%	–
Cc1cc(NCCC(=O)NCCOc2ccccc2)nc(NCCc2ccccc2)n1 [TCMDC-134771]	71.03%	–
COc1ccc(N(c2nc(-c3cc(Cl)ccc3Cl)cs2)C2CCNCC2)cc1 [TCMDC-136654]	103.4%	–
c1nc2nc3c(c(Nc4ccc5c(c4)CCC5)n2n1)CCC3 [TCMDC-123573]	-7.89%	–
O=C(Nc1cccc(-c2ccc(-c3nc4ccc(C(F)(F)F)cc4[nH]3)cc2)c1)c1ccncc1 [TCMDC-136967]	-31.79%	–
COc1ccc(-c2cnc(N)c(-c3ccc(C(N)=O)cc3)c2)cc1OC [TCMDC-133349]	67.55%	–
Cc1ccc(S(=O)(=O)n2cc(-c3ccnc(N)c3)c3cc(Br)cnc32)cc1 [TCMDC-134306]	-5.282%	–
CCC(CO)NCC(O)Cn1c2ccc(Cl)cc2c2cc(Cl)ccc21 (stereo not drawn) [TCMDC-125711]	55%	–
CCC(CC(NCCCCNC(=O)c1ccc(NC(=O)c2ccc(Cl)cc2)cc1)c1ccccc1)c1ccccc1OC (stereo not drawn) [TCMDC-138579]	–	48.18%
O=C(/C=C/c1ccc(C(F)(F)F)cc1)NCCCCCN1CCCN(C(=O)Nc2cccc(Cl)c2)CC1 [TCMDC-136108]	-11.12%	–
CCC(CC)(Cc1ccccc1)NC(=O)[C@H](Cc1ccc(OC)c(OC)c1)Nc1ccc(C#N)c2ccccc12 [TCMDC-136638]	82.88%	–
CC(C)n1ncc2c(C(=O)Nc3ccc(C#N)c(Cl)c3)cc(C3CC3)nc21 [TCMDC-125244]	-17.87%	–
CN(c1ccccc1)c1ccnc(/N=C(\N)Nc2ccc(Cl)cc2)n1 [TCMDC-138941]	49.31%	–
CCCC(C)Nc1nc(C)cc(N[C@@H](CC(C)C)C(=O)NCc2cccc(F)c2)n1 (stereo partly drawn) [TCMDC-134768]	-55.2%	–
CCOc1ccc(N(CC)S(=O)(=O)c2cc(Br)cc3c2N(C(=O)C2CC2)CC3)cc1 [TCMDC-125469]	14.82%	–
CCO[C@H]1CN[C@H](C#Cc2cc3c(Nc4ccc(OCc5cccc(F)c5)c(Cl)c4)ncnc3s2)C1 [TCMDC-135170]	22.02%	–
O=C(NC1CCC(CN2CCC(c3c[nH]c4ccccc34)CC2)CC1)c1csc(-c2ccc(C(F)(F)F)cc2Cl)n1 (stereo not drawn) [TCMDC-140352]	52.36%	–
